Source: PubChem BioAssay (NCATS)
Inconclusive results are not listed. Activity calls are given as the source filed them. The call rests on the fitted dose curve.

molecular target: Thyroid hormone receptor beta (Homo sapiens) (UniProt P10828); assay: qHTS assay for small molecule agonists of thyroid hormone receptor beta signaling (AID 588545); conditions: TR-UAS-bla GripTite HEK 293, beta-lactamase ratio, agonist mode, 18 h, percent of T3 response, DMSO as zero; series mostly up to 76.7 µM; activation: at the top concentration
From the text: NIH Chemical Genomics Center [NCGC]
U.S. Environmental Protection Agency [EPA]
National Institutes of Environmental Health Sciences [NIEHS]
National Toxicology Program [NTP]
Thyroid hormone receptor (TR) belongs to nuclear hormone receptor superfamily. There are two subtypes for TR: TR-alpha and TR-beta. TR-beta plays a major role in regulating plasma cholesterol levels and it mediates the biological activities of thyroid hormone. Screening environmental chemicals on TR-beta signaling will provide important information for the mechanism of compound action.
NCGC Assay Protocol Summary
Using a beta-lactamase reporter-gene under control of the TR response element, a cell-based assay [GeneBLAzer TR-UAS-bla-GripTite assay developed by Invitrogen] was used to measure TR-beta signaling in agonist mode. TR-UAS-bla-GripTite HEK 293 cells were used with assay medium containing 2% charcoal/dextran FBS, 0.1 mM NEAA and 1 mM sodium pyruvate. The assay was performed in clear bottom black Greiner 1536-well plates. T3 was used as a positive control in the screen. Library compounds were measured for their ability to stimulate the reporter gene activity. Compounds were screened in a titration series in 1536-well format. The fluorescence intensity (405 nm excitation, 460/530 nm emission) was measured using an EnVision plate reader. Data was normalized relative to T3 control (10 nM, 100%), and DMSO only wells (basal, 0%). Concentration-response titration points for each compound were fitted to the Hill equation yielding concentrations of half-maximal stimulation (EC50) and maximal response (efficacy) values.
qHTS protocol for TR-beta beta-lactamase assay in agonist mode
[Step] [Parameter] [Value] [Description]
1. Reagent; 6 uL; 2500 cells/well
2. Incubation; 37 C for 4 hrs
- Dose response; start 3.8 uM, 1:3 dilutions, duplicates in first column
- Two columns of each 10 and 0.4 nM (finals) concentrations.
5. Incubation; 37 C for 18 hrs
6. Detection reagent; 1 uL of CCF4-dye
7. Incubation; RT for 2 hrs
8. Detection; Fluorescence; Envision plate reader

Sequence of Thyroid hormone receptor beta (Homo sapiens) (P10828 whole entry, looked up): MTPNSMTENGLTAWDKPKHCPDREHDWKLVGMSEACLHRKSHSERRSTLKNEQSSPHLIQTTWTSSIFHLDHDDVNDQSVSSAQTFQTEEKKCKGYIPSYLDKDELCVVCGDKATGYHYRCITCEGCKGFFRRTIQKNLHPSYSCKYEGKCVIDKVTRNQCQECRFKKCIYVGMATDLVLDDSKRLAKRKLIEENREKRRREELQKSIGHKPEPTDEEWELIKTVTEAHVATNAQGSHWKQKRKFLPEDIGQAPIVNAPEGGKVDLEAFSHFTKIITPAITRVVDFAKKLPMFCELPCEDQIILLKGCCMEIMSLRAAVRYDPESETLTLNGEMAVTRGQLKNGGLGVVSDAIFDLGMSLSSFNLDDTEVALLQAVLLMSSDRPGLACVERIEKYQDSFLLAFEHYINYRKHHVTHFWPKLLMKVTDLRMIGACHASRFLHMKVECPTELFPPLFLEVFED

Row | SMILES | activation | outcome
1 | CCCCOC(=O)c1ccc(O)cc1 | 1.08% (inactive) | 
2 | CN(C)CCOC(C)(c1ccccc1)c1ccccn1 (stereo unspecified) | 7.33% (inactive) | 
3 | CNC(=O)Oc1ccc2c(c1)[C@]1(C)CCN(C)[C@@H]1N2C | 15% (inactive) | 
4 | COc1ccccc1O |  | inactive
5 | CN(C)CCCN1c2ccccc2Sc2ccc(Cl)cc21 | -6.11% (inactive) | 
6 | NCCNCCNCCN | -1.48% (inactive) | 
7 | CCCCC(CC)COC(=O)c1ccccc1O (stereo unspecified) | -14.6% (inactive) | 
8 | CC(O)COc1ccccc1 (stereo unspecified) | -6.17% (inactive) | 
9 | C[C@]12C[C@H](O)[C@H]3[C@@H](CCC4=CC(=O)CC[C@@]43C)[C@@H]1CC[C@@H]2C(=O)CO |  | inactive
10 | CN(C)CCC=C1c2ccccc2CCc2ccccc21 |  | inactive
11 | CC1(C)[C@@H]2CC[C@@]1(C)C(=O)C2 | -1.64% (inactive) | 
12 | CCOC(=O)c1ccc(O)cc1 | -3.64% (inactive) | 
13 | O=S(=O)(O)NC1CCCCC1 | -8.42% (inactive) | 
14 | COc1ccc(Cl)cc1C(=O)NCCc1ccc(S(=O)(=O)NC(=O)NC2CCCCC2)cc1 | 2.2% (inactive) | 
15 | CC1=C(/C=C/C(C)=C/C=C/C(C)=C/C(=O)O)C(C)(C)CCC1 | -15% (inactive) | 
16 | COC(=O)C1=C(C)NC(C)=C(C(=O)OC)C1c1ccccc1[N+](=O)[O-] | -4.75% (inactive) | 
17 | NCCNCCNCCNCCN |  | inactive
18 | CCCc1c(OCCCCc2nn[nH]n2)ccc(C(C)=O)c1O | -11% (inactive) | 
19 | C[C@]12CC[C@@H]3c4ccc(O)cc4CC[C@H]3[C@@H]1CCC2=O | -4.76% (inactive) | 
20 | CCCCCCCCCCCCOS(=O)(=O)O |  | inactive
21 | Oc1cccc(O)c1 | -20.1% (inactive) | 
22 | O=C1c2c(O)cccc2Cc2cccc(O)c21 | -15.5% (inactive) | 
23 | Cc1cc(CC(=O)O)n(C)c1C(=O)c1ccc(Cl)cc1 | -27.9% (inactive) | 
24 | O=C1O[C@H]([C@@H](O)CO)C(O)=C1O |  | inactive
25 | NC(=O)N/N=C/c1ccc([N+](=O)[O-])o1 |  | inactive
26 | CC(CN1c2ccccc2Sc2ccccc21)N(C)C (stereo unspecified) | 7.33% (inactive) | 
